IL1B secr inh: inhibitors of inflammasome signaling (IL-1 beta secretion). THP-1 LPS/ATP IL-1B secretion, AlphaLISA, 16 h; active compounds read low. activity change, % at 57.5 µM. 4.7% of 360,000 active; in the data active means activity change below about -50%; inconclusive means mostly about -30% to -49%
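Secreted IL-1B measured by AlphaLISA bead assay after 16 h compound exposure of THP-1 cells; compounds (final up to 57.5 uM) added 1 h before LPS (250 ng/mL) and ATP (1.25 mM) stimulation; lower signal means less secretion.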
DT40 TDP1 no CPT: qHTS for Inhibitors of human tyrosyl-DNA phosphodiesterase 1 (TDP1): qHTS in cells in absence of CPT; 15% of 420,000 active; Potency, µM (titrated, usually from 46.2 µM), without a hit: top-dose activity change, negative = growth inhibition, usual class: inhibitors; DT40 Tdp1-/- hTDP1 cells, no CPT, ATP luminescence, 48 h; AID 686978, 2013; further: potency means the concentration at half of the fitted maximal effect; nearly all actives have a fitted effect of over 55% in size
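Growth of hTDP1-complemented DT40 Tdp1-knockout cells is measured by ATP luminescence after at least 48 hr compound exposure at 37 °C, with DMSO substituting for the 20 nM CPT used in the parallel screen.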
HT1080 IDH1KD tx: toxicity to HT-1080 IDH1 knockdown cells (counter line); HT-1080 IDH1 knockdown viability, ATP luminescence, 48 h; Potency, µM (highest dose often 46.1 µM), for the others: at the highest dose activity, negative = toxicity, usual class: cytotoxic; 2% of 360,000 active; AID 686971;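 further: potency means the concentration at half of the fitted maximal effect; 0% = DMSO wells and -100% = cell-free medium wells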
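IDH1KD HT-1080 cells, 750/well, RPMI + 5% FBS; compound pinned after 2 h settling; 48 h, 37 °C; CellTiter-Glo luminescence; % activity normalised to DMSO and no-cell wells; curves fitted, classed by r2 and efficacy.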
ELG1 repair inh: ELG1-dependent DNA repair inhibition | HEK293T ELG1-luciferase reporter, luminescence, 16 h; DNA damage induced by 5-fluorouridine | Potency, µM (highest dose often 46.1 µM), inactives show at the top dose activity change, negative = inhibition, usual class: inhibitors | 2.3% of 330,000 active; further: potency means the concentration at half of the fitted maximal effect; nearly all actives have a fitted effect of over 55% in size
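In this reporter screen, reduction of luminescence relative to DMSO vehicle indicated activity. Compounds and 5-fluorouridine were added together to 2,000 cells per well, incubated for 16 hr at 37 °C, then developed with ONE-Glo.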
HT1080NT lethal: kills 2HG-producing HT-1080-NT fibrosarcoma cells; HT-1080-NT fibrosarcoma viability, CellTiter-Glo ATP luminescence, 48 h; Potency, µM (doses to about 46.1 µM), inactives show at the highest dose activity, negative = less viability, usual class: cytotoxic; 1.6% of 360,000 active; AID 686970;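 further: NT is the 2HG producing partner of a matched IDH1 knockdown line; potency means the concentration at half of the fitted maximal effect; 0% = DMSO-treated cells and -100% = media-only wells without cells; nearly all actives have a fitted effect of over 55% in size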
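A 48-hour cytotoxicity screen used HT-1080-NT cells plated 2 hours before compound delivery. ATP-based CellTiter-Glo luminescence measured viability, normalized to DMSO and no-cell controls.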
DT40 TDP1 CPT: DT40-hTDP1 cell growth loss with CPT. chicken DT40 Tdp1-/-;hTDP1 cells + 20 nM CPT, ATP luminescence, 48 h. Potency, µM (titrated, usually from 46.2 µM), inactives show at the top dose activity change, negative = growth inhibition, most hits filed as inhibitors. 12% of 420,000 active; further: potency means the concentration at half of the fitted maximal effect; nearly all actives have a fitted effect of over 55% in size
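Chicken DT40 Tdp1-/- cells stably complemented with human TDP1 were seeded at 400 cells/well in medium containing 20 nM camptothecin, exposed to pin-transferred compounds, and grown at 37 °C for at least 48 hr. Viability was read as ATP luminescence.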
Active calls of the source: *; u = inconclusive; x = not tested or not shown; [ ] = dose if it differs, or a comment. Only some compounds are listed: those with a hit (about 19% of all), similar ones and a draw of the others. Unless noted, the call rests on the fitted dose curve; in most records, active means well fitted curve in the direction sought with a large enough effect; inconclusive means small, poorly fitted or top-dose-only effect, or another doubt; inactive means no such curve, though single readings can be large; an effect the other way counts as inactive or inconclusive. Unless noted, on the % scale 0 is the no-effect control and ±100 the full control effect.

SMILES	IL1B secr inh	DT40 TDP1 no CPT	HT1080 IDH1KD tx	ELG1 repair inh	HT1080NT lethal	DT40 TDP1 CPT
COc1ccc(CNC(=O)c2oc3c(c2C)-c2nn(Cc4ccc(Cl)cc4)cc2CC3)cc1	x	23µM*	x	x	x	u
CC(C)(C)C(=O)Nc1ccc(C(=O)COC(=O)C2=COCCO2)cc1	-5	8%	-17%	22%	3%	0%
Oc1cccc(-c2sc3ccccc3c2-c2ccc(OCCN3CCCCC3)cc2)c1	0	12µM*	12µM*	x	21µM*	18µM*
CN(C(=O)Nc1cnc2ccccc2c1)c1ccccc1	13	2%	22%	u	26%	5%
CCOC(=O)N1CCN(Cc2ccc(OCC(O)CN3CCCCC3)cc2)CC1 (stereo unspecified)	50	9%	2%	u	-2%	u
COc1ccc(CC(N)c2csc(Nc3ccc(C(C)=O)cc3)n2)cc1 (stereo unspecified)	-14	21µM*	u	x	u	26µM*
CCc1ccc(N2C(=O)CN(Cc3cc(OC)c(OC)c(OC)c3)C2=S)cc1	-1	23µM*	-9%	-23%	-13%	16µM*
O=[N+]([O-])c1ccc(Cc2ccccn2)c([N+](=O)[O-])c1	15	-27%	2%	x	0%	u
COc1ccc(OC)c(NS(=O)(=O)c2cccc3cccnc23)c1	18	-29%	-12%	-1%	-7%	-5%
O=C(Nc1ccc2oc(-c3ccccc3F)nc2c1)c1ccccc1Cl	x	13µM*	x	x	x	u
O=C(OCc1cccc(F)c1)c1ccc2c(=O)n3c(nc2c1)CCC3	52	u	-3%	-5%	-2%	0%
CC(C)(C)C(CO)NC(=O)c1ccc[nH]1 (stereo unspecified)	8	11%	14%	15%	10%	-27%
Cc1ccc(-c2cc(C(=O)N3CCN(c4ccccc4)CC3)c3ccccc3n2)cc1C	x	16µM*	x	x	x	u
COC(=O)c1ccc(Oc2cc(C)nc(Cl)n2)cc1	17	-21%	14%	14%	-1%	-13%
Cc1cc(C)c2nc(SCC(=O)NCCC3=CCCCC3)cc(C)c2c1	9	21µM*	7%	8%	6%	u
COc1cc([N+](=O)[O-])cc(/C=N/NC(=O)C(C)Nc2ccccc2C)c1O (stereo unspecified)	1	18µM*	u	u	-28%	15µM*
Cc1cc(C)n(CCc2nc3c4ccccc4nc(N4CCN(c5ccccc5)CC4)n3n2)n1	x	3.3µM*	x	x	x	2.9µM*
Cc1ccc(C(=O)C(C)OC(=O)c2ccccc2[N+](=O)[O-])cc1 (stereo unspecified)	-26	u	0%	u	0%	u
O=c1c(-c2cccc(Cl)c2)nc2cncnc2n1-c1ccccc1	x	2%	x	x	x	8%
O=C(Nc1ccc(N2CCN(C(=O)c3ccccc3)CC2)c(Cl)c1)c1ccc(Br)o1	-101*	21µM*	u	12µM*	7.1µM*	23µM*
CCCN1C(=O)C(=O)c2cc(C)ccc21	49	3.3µM*	u	u	u	2.1µM*
CCc1ccc(NC(=O)Cn2cc(S(=O)(=O)N3CCCC3)c(S(=O)(=O)N3CCCC3)c2)cc1	x	-2%	x	x	x	-2%

Compound activity: PubChem BioAssay, National Center for Advancing Translational Sciences (NCATS)
